Assay outcomes (PubChem)
In the library only some 7.8% were active in any assay of this set; here they are far more common.
Marburg entry inh = inhibitors of Marburg virus binding or cell entry; AID 540276; Marburg virus pseudotyped entry inhibition, cell reporter; Potency, µM (top dose mostly 37.8 µM), without a hit: at the top dose activity change, negative = inhibition, usual class: inhibitors; hit rate 1.8% among 300,000; calls by dose curve; tested in HEK293 cells; note: potency is the fitted concentration of half-maximal effect
Vaccinia mCherry = vaccinia inhibition (mCherry reporter); hit rate 0.63% among 310,000; AID 720579; Potency, µM (highest dose often 36.5 µM), without a hit: at the highest dose activity change, negative = inhibition, hits mostly inhibitors; Vaccinia virus mCherry reporter infection, fluorescence; calls by dose curve; tested in A549 cells; note: potency is the fitted concentration of half-maximal effect; nearly all actives have a fitted effect of over 35% in size
HCMV inh = inhibitors of human cytomegalovirus; HFF cells, HCMV-luciferase reporter, 72 h; hits give low values; activity change, negative = inhibition, % at 57.5 µM; hit rate 4.5% among 410,000; AID 1259415; in the data active = activity change below about -60%; inconclusive = no clear call, values can overlap the other calls; inactive = above about -39%
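After 16 h attachment at 37C, HFF cells received test compound and HCMV-luciferase (1 PFU/cell); reporter luminescence read 72 h later, data normalized against buffer-only and known inhibitor Salinomycin.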
HCV inh = HCV inhibition | hit rate 3.4% among 340,000 | AID 651820 | Potency, µM (highest dose often 41.8 µM), without a hit: at the top dose activity change, negative = inhibition, hits mostly inhibitors | Huh7.5.1 HCVcc-Cre infection, luciferase reporter, 44 h; active = well fitted inhibition curve with a large enough effect; inconclusive = small, poorly fitted or top-dose-only effect, or another doubt; inactive = no such curve, though single readings can be large or run the other way; note: potency is the fitted concentration of half-maximal effect
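After 44 h co-culture of compound, cells and HCVcc-Cre (~0.5 moi), substrate is added for 15 min at room temperature and luciferase measured over 15 sec. Cells were seeded at 1,000/well and pre-cultured 4 h.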
Vaccinia Venus = vaccinia inhibition (Venus reporter); Vaccinia virus Venus reporter expression, fluorescence; Potency, µM (top dose mostly 36.5 µM), for inactives: at the top dose activity change, negative = inhibition, actives largely listed as inhibitors; hit rate 0.46% among 330,000; AID 720580; calls by dose curve; tested in A549 cells; note: potency is the fitted concentration of half-maximal effect; nearly all actives have a fitted effect of over 30% in size
LASV entry inh = Lassa virus entry inhibition; Potency, µM (doses to about 37.9 µM), for inactives: at the top dose activity change, negative = inhibition, hits mostly inhibitors; Lassa virus pseudotype entry inhibition, cell reporter; hit rate 1.2% among 300,000; calls by dose curve; tested in HEK293 cells; note: potency is the fitted concentration of half-maximal effect; nearly all actives have a fitted effect of over 50% in size
An asterisk follows results filed as active; i = inactive; ? = inconclusive; . = no result shown; [ ] = dose if it differs, or a comment. % is set by controls: 0 for no effect and ±100 for the full control effect.

SMILES | Marburg entry inh | Vaccinia mCherry | HCMV inh | HCV inh | Vaccinia Venus | LASV entry inh
N#CC(C#N)[C@@H](c1ccsc1)c1c(-c2ccccc2)[nH][nH]c1=O | 2% | . | . | . | . | .
O=S(=O)(NCC1CCCO1)c1ccc(-c2ccc(S(=O)(=O)NCC3CCCO3)cc2)cc1 (stereo not drawn) | -38%[46.1 µM] | ? | -93* | ? | ? | .
Cn1c(=O)c2c(nc(Sc3ncccn3)n2Cc2ccc(Cl)cc2)n(C)c1=O | . | -8% | -61* | 25µM* | -15% | .
CCCCOc1ccc(Cl)cc1CSc1n[nH]c(C)n1 | 0.21µM* | i | -2 | -20% | -16% | -26%
O=C(Nc1cccc2[nH]ncc12)c1ccc(F)cc1 | ? | . | -76* | 8% | . | 4%
CC(C)(C)c1ccc(/C=C/C(=O)c2ccc(NC3=NCCCS3)cc2)cc1 | 3% | . | 73 | 11µM* | . | .
Cc1ccccc1-c1nc(-c2ccc(NC(=O)c3cccs3)cc2)no1 | ? | -28% | 14 | 14µM* | -25% | 3%
COc1cc(S(=O)(=O)N(Cc2ccco2)C2CCCC2)ccc1-n1cnnn1 | -5% | -23% | ? | -4% | -21% | ?
COc1ccc(-n2c(SCC#N)nc3ccccc3c2=O)cc1 | -2% | . | ? | 3% | -28% | -2%
C[C@H](NC(=O)c1nc[nH]c1C(=O)N[C@H](C)c1ccccc1)C(=O)OC(C)(C)C | . | ? | -1 | 13µM* | -30% | .
Cc1nc2ccccc2n1Cc1ccc(Cl)cc1 | . | -10% | -89* | ? | ? | .
CC(C)S(=O)(=O)N1CCN(c2nc(-c3cccs3)nc3ccccc23)CC1 | . | -13% | . | . | -5% | .
CCOc1ccc(Nc2nc(N)nc(CCl)n2)cc1 | ? | ? | -96* | 0.56µM* | ? | ?
O=C(Nc1nc2ccc(F)cc2s1)C1=COCCO1 | ? | -6% | 4 | -13% | -18% | 2.8µM*
Cc1cc(O)cc(O)c1C(=O)Cc1ccccc1 | ? | -27% | -71* | 9% | -22% | ?
C#CCCCON=C1C[C@@H](O)[C@H](O)[C@H]2[C@@H]3C(=O)N(Cc4ccc5c(c4)OCO5)C(=O)[C@@H]3CC[C@@H]12 | -7%[14.2 µM] | . | . | . | . | .
CCOC(=O)c1ccc(N2C(=O)c3n[nH]c(-c4cccs4)c3C2c2ccc(OC)cc2OC)cc1 (stereo not drawn) | ? | 13µM* | -92* | . | ? | ?
C[C@H]1[C@H](O)[C@@H](N=[N+]=[N-])CCO[C@H]1c1ccccc1 | -12%[14.2 µM] | . | . | . | . | .
O=C(NCc1ccc2[nH]c3c(c2c1)CCCC3)c1ccc(S(=O)(=O)N2CCCC2)cc1 | -4% | -6% | -79* | ? | 7% | ?
CCCCCCCn1c2c(c(=N)c3c1CCC3)CCCC2 | ? | ? | -95* | 4.5µM* | ? | ?
CC(=O)Nc1ccc(NC(=O)C2CCC(N3C(=O)C4C5C=CC(C6CC56)C4C3=O)CC2)cc1 (stereo not drawn) | . | . | 15 | ? | . | .
COc1ccccc1CNC(=O)c1cc2sccc2n1Cc1ccc(F)cc1 | ? | -19% | -4 | . | -11% | 1%[46.1 µM]
Clc1nc(NCCc2ccccc2)c2cn[nH]c2n1 | ? | -10% | -61* | ? | -27% | ?
COC(=O)c1c(C)nc(C)c2c(=O)oc3c(c12)CCCC3 | 13% | . | . | . | . | .
Cc1ccc(Cl)cc1N1CCN(C(=O)c2cc(S(=O)(=O)N3CCC(C)CC3)cn2C)CC1 | . | -15% | -13 | . | ? | -5%[46.1 µM]
Cc1nc2ccccc2nc1CN1CCOc2ccc(C3(O)CCN(c4ccccc4F)CC3)cc2C1 | . | -15% | . | . | -9% | .
COC(=O)c1cc2c(-c3ccccc3)c(C)c3ccccn3c-2c1C(=O)OC | ? | . | -35 | ? | 19% | ?
